For one experiment, the system named is Mel-DCC-11. As to the kind of experiment: cell viability relative to DMSO control (fraction of DMSO control); higher = less cytotoxic, active = 0.5 or less. As to conditions: 1 µM; 120 h. The method in brief: (§1)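 The screen used 384-well plates acoustically pre-spotted with 315 approved anti-cancer drugs from TargetMol, each at 1 µM in duplicate. Into each well went 40 µl of cells, 2500 NHEM-hTERT immortalized melanocytes or 1500 of patient-derived Mel-DCC-11 or its resistant subline Mel-DCC-11-R, and plates were kept 120 h, with the subline also tested alongside 8 µM of its selecting drug. Readout was by ATPlite 1step luminescence. Viability values were normalised to vehicle-treated controls and averaged between duplicates.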

For a further experiment, the system named is NHEM-hTERT. The experiment is described as above. The following applies: 1 µM; 120 h. The method, boiled down: as §1
For the next experiment, the system named is Mel-DCC-11-R. Put plainly: cell viability relative to DMSO control (fraction of DMSO control); higher = less cytotoxic, active = 0.8 or less. As to conditions: 1 µM, 120 h. The method, boiled down: as §1

Molecules are shown by their SMILES. Unmarked numbers belong to inactive results.

As to `CC1=C(/C=C/C(C)=C/C=C/C(C)=C/C(=O)O)C(C)(C)CCC1` [Tretinoin], the cell viability was 1.5 in the experiment with Mel-DCC-11, 0.953 in the experiment with NHEM-hTERT, 0.946 with Mel-DCC-11-R (vemurafenib co-treatment 0 µM) and 1.19 with Mel-DCC-11-R (vemurafenib co-treatment 8 µM).
Taken in the same sequence, the figures for `Nc1nc(=O)c2c(CCc3ccc(C(=O)N[C@@H](CCC(=O)O)C(=O)O)cc3)c[nH]c2[nH]1` [Pemetrexed acid] were 0.933, 1.19, 1.22 and 0.964.
For `Nc1nc2[nH]nnc2c(=O)[nH]1` [8-Azaguanine] the same measures were 1.68, 1.08, 1.42 and 1.05.
Taken in the same sequence, the figures for `C#CCC(Cc1cnc2nc(N)nc(N)c2n1)c1ccc(C(=O)N[C@@H](CCC(=O)O)C(=O)O)cc1` (stereo partly drawn) [Pralatrexate] were 1.03, 0.982, 0.982 and 1.09.
For the compound `CN1CCN(c2ccc3nc(-c4c(N)c5c(F)cccc5[nH]c4=O)[nH]c3c2)CC1` [Dovitinib], the cell viability is 1.11 with Mel-DCC-11, 0.972 in the experiment with NHEM-hTERT, 1.05 in the experiment on Mel-DCC-11-R (vemurafenib co-treatment 0 µM) and 1.08 with Mel-DCC-11-R (vemurafenib co-treatment 8 µM).
Taken in the same sequence, the figures for `C[C@@H]1O[C@@H](OC[C@H]2O[C@@H](Oc3c(-c4ccc(O)c(O)c4)oc4cc(O)cc(O)c4c3=O)[C@H](O)[C@@H](O)[C@@H]2O)[C@H](O)[C@H](O)[C@H]1O` [Rutin] were 0.977, 1.09, 1.01 and 0.929.
Taken in the same sequence, the figures for `CC1(C)[C@@H](O[C@H]2O[C@H](C(=O)O)[C@@H](O)[C@H](O)[C@H]2OC2O[C@H](C(=O)O)[C@@H](O)[C@H](O)[C@H]2O)CC[C@]2(C)[C@H]3C(=O)C=C4[C@@H]5C[C@@](C)(C(=O)O)CC[C@]5(C)CC[C@@]4(C)[C@]3(C)CC[C@@H]12` (stereo partly drawn) [Glycyrrhizin] were 1.13, 1.01, 1.06 and 1.19.
`CC(C)C[C@H](NC(=O)[C@@H](O)[C@H](N)Cc1ccccc1)C(=O)O` [Ubenimex]: the cell viability in the experiment with Mel-DCC-11 is 0.792; in the experiment on NHEM-hTERT it was 0.944; in the experiment on Mel-DCC-11-R (vemurafenib co-treatment 0 µM) it was 1.12; with Mel-DCC-11-R (vemurafenib co-treatment 8 µM), 0.942.
Turning to `CC[C@@H]1C(=O)N(C)c2cnc(Nc3ccc(C(=O)N[C@H]4CC[C@H](N5CCN(CC6CC6)CC5)CC4)cc3OC)nc2N1C(C)C` [Volasertib], the cell viability in the experiment on Mel-DCC-11 is 0.752; in the experiment on NHEM-hTERT, 0.872; in the experiment with Mel-DCC-11-R (vemurafenib co-treatment 0 µM), 1; in the experiment with Mel-DCC-11-R (vemurafenib co-treatment 8 µM), 0.664 (active).
For `C=CC(=O)Nc1cc(Nc2nccc(-c3cn(C)c4ccccc34)n2)c(OC)cc1N(C)CCN(C)C` [Osimertinib] the same measures were 0.923, 1.16, 1.06 and 0.884.
Taken in the same sequence, the figures for `CC(C)(S)[C@@H](N)C(=O)O` [Artamine] were 1.22, 1.08, 1.12 and 1.25.
For `N#Cc1ccc(C(c2ccc(C#N)cc2)n2cncn2)cc1` [Letrozole] the same measures were 1.01, 1.03, 1.08 and 1.06.
`Cc1ccc(NC(=O)c2ccc(CN3CCN(C)CC3)cc2)cc1Nc1nc(-c2cccnc2)cs1` [Masitinib]: the cell viability in the experiment on Mel-DCC-11 was 1.25; with NHEM-hTERT it was 0.801; in the experiment with Mel-DCC-11-R (vemurafenib co-treatment 0 µM), 1.1; in the experiment with Mel-DCC-11-R (vemurafenib co-treatment 8 µM), 0.944.
Taken in the same sequence, the figures for `Cc1ccc(NC(=O)C2(c3ccc4c(c3)OC(F)(F)O4)CC2)nc1-c1cccc(C(=O)O)c1` [Lumacaftor] were 1.12, 0.997, 0.946 and 1.04.
Regarding `Cc1cc(Nc2ncc(Cl)c(Nc3ccccc3S(=O)(=O)C(C)C)n2)c(OC(C)C)cc1C1CCNCC1`, the cell viability is 0.955 with Mel-DCC-11, 0.88 in the experiment on NHEM-hTERT, 1.17 in the experiment on Mel-DCC-11-R (vemurafenib co-treatment 0 µM) and 0.873 in the experiment with Mel-DCC-11-R (vemurafenib co-treatment 8 µM).
Taken in the same sequence, the figures for `COc1cc([C@@H]2c3cc4c(cc3[C@@H](O[C@@H]3O[C@@H]5CO[C@@H](c6cccs6)O[C@H]5[C@H](O)[C@H]3O)[C@H]3COC(=O)[C@H]23)OCO4)cc(OC)c1O` [Teniposide] were 1.16, 0.746, 1.39 and 0.638 (active).
For `CO[C@H]1C=CO[C@@]2(C)Oc3c(C)c(O)c4c(O)c(c(/C=N/N5CCN(C)CC5)c(O)c4c3C2=O)NC(=O)/C(C)=C\C=C/[C@H](C)[C@H](O)[C@@H](C)[C@@H](O)[C@@H](C)[C@H](OC(C)=O)[C@@H]1C` [Rifampicin] the same measures were 0.597, 1.03, 0.882 and 0.848.

The values above are taken from the supplement of paper PMC12808144.
